High-throughput results as filed in PubChem.
Pf growth 96h: inhibits malaria parasite growth, 96 h; Potency, µM (highest dose often 28.7 µM), for inactives: at the highest dose activity change, negative = inhibition, usual class: inhibitors; P. falciparum luciferase reporter growth, 96 h; AID 504834; actives 6.9% (n = 320,000); also: % is scaled to controls: 0 for no effect and ±100 for the full control effect
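Erythrocytes infected with luciferase-expressing P. falciparum were dispensed at 2% hematocrit and 0.05% parasitemia (final), then incubated with compounds 96 hours at 37 C in 5% CO2. Luminescence after detection reagent addition reported growth.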
SARS PLP yeast: inhibitors of SARS-CoV papain-like protease in yeast | S. cerevisiae expressing SARS-CoV PLpro, growth rescue | AID 485353 | actives 0.19% (n = 330,000) | Potency, µM (highest dose often 32.9 µM), without a hit: at the top dose activity, positive = growth rescue, usual class: activators; calls by dose curve; also: 0% is about no effect; nearly all actives have a fitted effect of over 55% in size
Sm TGR inh: inhibitors of Schistosoma mansoni thioredoxin glutathione reductase | purified TGR, DTNB reduction, TNB absorbance 405 nm | Q962Y6 | Potency, µM (titrated, usually from 114 µM), inactives show top-dose activity change, negative = inhibition, most hits filed as inhibitors | actives 3% (n = 360,000); also: % is scaled to controls: 0 for no effect and ±100 for the full control effect; nearly all actives have a fitted effect of over 60% in size
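Kinetic colorimetric format: TGR-catalysed, NADPH-driven DTNB reduction monitored via TNB absorbance. Enzyme dispensed at 20 nM; compound exposure 15 min at room temperature before reaction start.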
Pf growth 48h: P. falciparum growth inhibition at 48 hours (one generation). P. falciparum luciferase growth in erythrocytes, 48 h. Potency, µM (series often up to 28.7 µM), for the others: at the highest dose activity change, negative = inhibition, usual class: inhibitors. actives 5.9% (n = 310,000). AID 504832; also: % is scaled to controls: 0 for no effect and ±100 for the full control effect
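A one-generation exposure of luciferase-tagged malaria parasites in RPMI 1640/Albumax erythrocyte culture, 37 C and 5% CO2. Inhibition is inferred from decreased luminescence after adding detection reagent.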
Active calls of the source: *; [ ] = dose if it differs, or a comment. Rows were chosen to be rich in hits. Some 12% of all compounds tested hit in one or more screens of this group. Unless noted, calls follow the shape of the dose curve; as a rule, active = well fitted curve in the direction sought with a large enough effect; inconclusive = small, poorly fitted or top-dose-only effect, or another doubt; inactive = no such curve, though single readings can be large; an effect the other way counts as inactive or inconclusive. Potency is read from the fitted curve at half-maximal effect.

What do the screens show for `COc1cccc(/C=N/NC(N)=S)c1OCc1cccc(Cl)c1`?
Pf growth 96h: 3.7µM*; SARS PLP yeast: 10%; Sm TGR inh: -16%; Pf growth 48h: 12µM*

What do the screens show for `COc1ccc(N2C(=O)CC(Sc3nnc(-c4ccccc4)o3)C2=O)cc1` (configuration not stated)?
Pf growth 96h: -12%; SARS PLP yeast: -25%; Sm TGR inh: 3.5µM*; Pf growth 48h: -6%

How did CC(C)c1cc(-c2nc(-c3ccccc3)no2)n[nH]1 do in these assays?
Sm TGR inh: 7%

How did Cc1ccc2[nH]c(CSc3ccccc3)cc(=O)c2c1 do in these assays?
Pf growth 96h: 13µM*; SARS PLP yeast: -1%; Sm TGR inh: 5%; Pf growth 48h: inconclusive

Results for Cc1c(C(=O)N2CCc3ccccc3C2)oc2ccc(S(=O)(=O)N3CC(C)CC(C)C3)cc12 (configuration not stated) ?
Pf growth 96h: 0%; SARS PLP yeast: -6%; Sm TGR inh: -3%; Pf growth 48h: inconclusive

How did CC(=O)O[C@H]1C(=O)[C@@]2(C)[C@H]([C@H](OC(=O)c3ccccc3)[C@]3(O)C[C@H](OC(=O)[C@H](O)[C@@H](NC(=O)c4ccccc4)c4ccccc4)C(C)=C1C3(C)C)[C@]1(OC(C)=O)CO[C@@H]1C[C@@H]2O do in these assays?
Pf growth 96h: 0.059µM*; SARS PLP yeast: 4%; Sm TGR inh: -3%; Pf growth 48h: 0.074µM*

Results for Cc1cnc(C(=O)Nc2ccccc2-n2cccc2)cn1 ?
Pf growth 96h: 12µM*; SARS PLP yeast: -5%; Sm TGR inh: 50µM*; Pf growth 48h: 8%

How did CCCCn1nc2cc(C(=O)NC3CCc4ccccc43)ccc2c1OCC (configuration not stated) do in these assays?
Pf growth 96h: 8.3µM*; SARS PLP yeast: -17%; Sm TGR inh: 0%; Pf growth 48h: inconclusive

What do the screens show for `Cc1cccc(CSc2ccc(S(=O)(=O)N3CCCC3)cn2)c1`?
Pf growth 96h: 6.6µM*; SARS PLP yeast: 10%; Sm TGR inh: -17%; Pf growth 48h: inconclusive

How did Cc1ccc(C(=O)Nc2nnc(CC(=O)N/N=C/c3ccc(O)c(O)c3)s2)cc1 do in these assays?
Pf growth 96h: inconclusive; SARS PLP yeast: 0%; Sm TGR inh: 45µM*; Pf growth 48h: 39%

Results for CCOC(=O)N1CCC2(O)CCCCC2C1c1ccc(F)cc1 (configuration not stated) ?
Pf growth 96h: -20%; SARS PLP yeast: -4%; Sm TGR inh: 7%; Pf growth 48h: inconclusive

Results for Cc1ccccc1CCNC(=O)c1ccc2c(c1)nc1n2CCC(C)C1 (configuration not stated) ?
Sm TGR inh: 0%

How did CCn1ccnc1CN1CCCC(C(=O)c2cc(Cl)ccc2OC)C1 (configuration not stated) do in these assays?
Pf growth 96h: 14%; SARS PLP yeast: 0%; Sm TGR inh: 10%; Pf growth 48h: 21%

What do the screens show for `CCOc1ccccc1NC(=O)Cn1cnc2c1c(=O)n(C)c(=O)n2C`?
Sm TGR inh: 3%

Results for CCSc1ccccc1C(=O)n1nnc2ccccc21 ?
Sm TGR inh: 20µM*; Pf growth 48h: -11%

Results for COc1ccc(C(=O)NC2CC2)cc1OC1CCN(Cc2ccc(F)cc2)CC1 ?
Pf growth 96h: inconclusive; SARS PLP yeast: -5%; Sm TGR inh: 5%; Pf growth 48h: -20%

What do the screens show for `CCn1ncc2c(OCc3ccc(C#N)cc3)cc(C)nc21`?
Pf growth 96h: 15µM*; SARS PLP yeast: -10%; Sm TGR inh: -2%[11.4 µM]

How did CCOC(=O)c1cc(-c2ccc(N3CCOCC3)cc2)nn1-c1ccccc1 do in these assays?
Pf growth 96h: inconclusive; SARS PLP yeast: 22%; Sm TGR inh: 9%; Pf growth 48h: inconclusive

What do the screens show for `CC1=NN(c2ccccc2)C(=O)/C1=C/c1cccc(C)c1`?
Pf growth 96h: 12%; SARS PLP yeast: 0%; Sm TGR inh: 6%; Pf growth 48h: 0%

Results for CCOC(=O)c1c(CSc2ccccc2)n(C)c2ccc(O)c(CN3CCOCC3)c12 ?
Pf growth 96h: inconclusive; SARS PLP yeast: -3%; Sm TGR inh: 0%; Pf growth 48h: inconclusive

What do the screens show for `Nc1cc(=O)[nH]c(SCC(=O)Nc2cc(S(=O)(=O)N3CCCCC3)ccc2Cl)n1`?
Pf growth 96h: inconclusive; SARS PLP yeast: 13%; Sm TGR inh: 1%; Pf growth 48h: inconclusive

How did COC(=O)c1ccc(NC(=O)C(=O)c2cn(CC(=O)N3CCOCC3)c3ccccc23)cc1 do in these assays?
Pf growth 96h: inconclusive; SARS PLP yeast: -3%; Sm TGR inh: 1%; Pf growth 48h: 14%

How did CC1=C(C)C(=O)C(CCCCC#CCCCC#CCO)=C(C)C1=O do in these assays?
Pf growth 96h: 9.3µM*; SARS PLP yeast: 6%; Sm TGR inh: 8.9µM*; Pf growth 48h: 13µM*

How did O=C(Nc1ccccc1)C1=C(N2CCOCC2)/C(=C/c2cccnc2)CC1 do in these assays?
Pf growth 96h: -5%; SARS PLP yeast: -12%; Sm TGR inh: -19%; Pf growth 48h: inconclusive

What do the screens show for `C[C@H]1O[C@@H](O[C@H]2[C@@H](O)C[C@H](O[C@H]3[C@@H](O)C[C@H](O[C@H]4CC[C@@]5(C)[C@H](CC[C@@H]6[C@@H]5CC[C@]5(C)[C@@H](C7=CC(=O)OC7)CC[C@]65O)C4)O[C@@H]3C)O[C@@H]2C)C[C@H](O)[C@@H]1O`?
Pf growth 96h: 4.1µM*; SARS PLP yeast: 3%; Sm TGR inh: 1%; Pf growth 48h: inconclusive

What do the screens show for `Cc1c(NC(=O)c2ccco2)cccc1-c1nc2cccnc2s1`?
Pf growth 96h: inconclusive; SARS PLP yeast: -13%; Sm TGR inh: 20µM*; Pf growth 48h: inconclusive

What do the screens show for `CCCCNC(=O)Cn1cnc2sc(C)c(S(=O)(=O)N3CCN(c4ccccc4OC)CC3)c2c1=O`?
Pf growth 96h: inconclusive; SARS PLP yeast: -2%; Sm TGR inh: 0%; Pf growth 48h: -1%

What do the screens show for `O=C1c2ccccc2C(=O)N1c1cccc(-c2nc3ccccc3o2)c1`?
SARS PLP yeast: -4%; Sm TGR inh: 2%; Pf growth 48h: 13%

What do the screens show for `O=C(NC(=S)Nc1cccc2ncccc12)c1ccco1`?
Pf growth 96h: inconclusive; SARS PLP yeast: 0%; Sm TGR inh: 14µM*; Pf growth 48h: -34%[1.15 µM]

Results for Cc1c(Cl)cccc1NC(=S)NNc1ncc(C(F)(F)F)cc1Cl ?
Pf growth 96h: 9.3µM*; SARS PLP yeast: -5%; Sm TGR inh: 2%

What do the screens show for `O=C(NCC1(N2CCCCC2)CCCCC1)c1ccc(NS(=O)(=O)c2ccccc2)cc1`?
Pf growth 96h: inconclusive; SARS PLP yeast: 0%; Sm TGR inh: -22%; Pf growth 48h: inconclusive

Results for COc1ccc(OC)c(NC(=O)CC(=O)Nc2ccc3nc4n(c(=O)c3c2)CCCCC4)c1 ?
Sm TGR inh: 6%

How did O=C(c1nc(-c2ccc(Cl)cc2)n2c1CCCCC2)N1CCN(c2ccc(F)cc2)CC1 do in these assays?
Sm TGR inh: 5%

What do the screens show for `COc1cc(NC(=O)c2ccco2)c(C(=O)O)cc1OC`?
Pf growth 96h: 166%; SARS PLP yeast: -10%; Sm TGR inh: 40µM*; Pf growth 48h: 1%

Results for CC(C)C1=CC2=CC[C@@H]3[C@](C)(CCC[C@@]3(C)C(=O)O)[C@H]2CC1 ?
Pf growth 96h: inconclusive; Pf growth 48h: -11%

What do the screens show for `CN(C)C(CNC(=O)CCNS(=O)(=O)c1ccccc1C(F)(F)F)c1ccccc1` (configuration not stated)?
Pf growth 96h: inconclusive; SARS PLP yeast: -6%; Sm TGR inh: -1%; Pf growth 48h: inconclusive

Results for Cc1cc(N/N=C/c2ccc(O)c(C)c2O)nc(-c2ccccc2O)n1 ?
Pf growth 96h: inconclusive; SARS PLP yeast: -80%; Sm TGR inh: -3%; Pf growth 48h: 5.9µM*
